We go through eight sequences from publication PMC7862700, “An all-to-all approach to the identification of sequence-specific readers for epigenetic DNA modifications on cytosine”.

Holding throughout (experiment): DAPPL (digital affinity profiling via proximity ligation, sequencing); 10 mM Tris-HCl pH 7.5, 50 mM NaCl, 1 mM DTT, 4% glycerol, room temperature, 30 min; GST-TFs on glutathione beads, 16-mer random dsDNA library, 0.1% formaldehyde crosslink after washing; high values mean tight binding
Conditions in all cases: protein: recombinant; tags: N-terminal GST; dsDNA, one strand shown

One assay addresses T1, FLI1 (Homo sapiens, UniProt Q01543 1-452).
T1 sequence: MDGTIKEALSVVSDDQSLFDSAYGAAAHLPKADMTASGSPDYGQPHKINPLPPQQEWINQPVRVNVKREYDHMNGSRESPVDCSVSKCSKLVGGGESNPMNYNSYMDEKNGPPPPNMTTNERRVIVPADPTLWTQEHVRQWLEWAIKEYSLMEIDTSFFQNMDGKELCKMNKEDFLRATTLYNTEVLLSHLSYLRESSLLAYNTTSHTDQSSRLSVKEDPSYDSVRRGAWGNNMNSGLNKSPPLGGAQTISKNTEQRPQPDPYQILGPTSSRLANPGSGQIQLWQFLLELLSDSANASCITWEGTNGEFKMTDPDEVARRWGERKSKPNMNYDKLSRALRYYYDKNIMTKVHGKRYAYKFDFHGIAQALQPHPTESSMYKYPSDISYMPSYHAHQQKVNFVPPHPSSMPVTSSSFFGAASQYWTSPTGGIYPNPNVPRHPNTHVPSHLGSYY
The gist of the method:
(§1)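 Pools were built from human transcription factors expressed in yeast as GST fusions, captured on glutathione beads and DNA-barcoded, along with a tag-only sample. Incubation with 200 nmole of a 16-mer random double-stranded DNA library lasted 30 min at room temperature in Tris/NaCl/DTT/glycerol buffer, and was followed by washing, 0.1% formaldehyde crosslinking, proximity ligation, PCR amplification and Illumina NextSeq500 sequencing. Binding signal is the quotient of each hexamer's read frequency for a factor and its frequency for the tag-only sample.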

The next assay addresses T2, ELK1 (Homo sapiens, UniProt P19419 1-428).
T2 sequence: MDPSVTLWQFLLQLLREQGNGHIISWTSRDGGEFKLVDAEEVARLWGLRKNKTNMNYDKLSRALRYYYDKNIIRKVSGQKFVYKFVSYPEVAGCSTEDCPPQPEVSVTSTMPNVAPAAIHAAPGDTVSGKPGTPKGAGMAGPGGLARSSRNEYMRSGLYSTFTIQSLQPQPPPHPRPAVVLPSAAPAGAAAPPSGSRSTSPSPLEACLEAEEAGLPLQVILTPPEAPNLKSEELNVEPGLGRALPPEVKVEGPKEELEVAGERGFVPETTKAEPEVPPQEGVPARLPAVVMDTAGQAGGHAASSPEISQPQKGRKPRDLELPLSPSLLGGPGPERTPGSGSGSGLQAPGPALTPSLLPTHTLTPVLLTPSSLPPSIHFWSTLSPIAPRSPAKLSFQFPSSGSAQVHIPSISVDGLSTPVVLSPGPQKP
The essentials: as §1

The target in the next assay is T3, GABPA (Homo sapiens, UniProt Q06546 1-454).
T3 sequence: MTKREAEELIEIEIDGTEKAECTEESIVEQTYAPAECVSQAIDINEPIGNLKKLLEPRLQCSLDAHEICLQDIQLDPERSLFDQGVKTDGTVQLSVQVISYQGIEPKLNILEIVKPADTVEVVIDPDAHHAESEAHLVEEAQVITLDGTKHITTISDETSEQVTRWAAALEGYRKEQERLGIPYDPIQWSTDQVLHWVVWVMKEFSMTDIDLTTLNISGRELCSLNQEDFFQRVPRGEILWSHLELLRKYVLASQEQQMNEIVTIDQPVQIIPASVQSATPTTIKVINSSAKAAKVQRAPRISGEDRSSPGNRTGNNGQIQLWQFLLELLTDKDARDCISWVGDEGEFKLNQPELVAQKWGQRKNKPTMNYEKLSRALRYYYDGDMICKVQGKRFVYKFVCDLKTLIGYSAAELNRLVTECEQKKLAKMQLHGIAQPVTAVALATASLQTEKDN
The gist of the method: as §1

Another assay addresses T4, ERG (Homo sapiens, UniProt P11308 1-479).
T4 sequence: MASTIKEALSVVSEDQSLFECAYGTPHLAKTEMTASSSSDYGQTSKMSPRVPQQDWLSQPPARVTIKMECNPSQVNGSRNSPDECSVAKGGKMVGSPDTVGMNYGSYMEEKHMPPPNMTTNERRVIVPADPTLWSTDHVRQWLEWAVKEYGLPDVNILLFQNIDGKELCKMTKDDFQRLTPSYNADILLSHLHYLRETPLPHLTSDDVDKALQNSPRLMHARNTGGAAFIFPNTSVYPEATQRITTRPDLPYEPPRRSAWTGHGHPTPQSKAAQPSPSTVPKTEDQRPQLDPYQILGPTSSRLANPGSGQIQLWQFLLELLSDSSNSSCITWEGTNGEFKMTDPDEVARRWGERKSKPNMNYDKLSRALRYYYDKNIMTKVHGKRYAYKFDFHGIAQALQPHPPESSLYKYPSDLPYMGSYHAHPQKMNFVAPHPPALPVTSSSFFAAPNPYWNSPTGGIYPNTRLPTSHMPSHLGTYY
The essentials:
as §1

Another assay concerns the target ELF1 (Homo sapiens, UniProt P32519 1-619). The gist of the method: as §1
The target of the next assay is T5, EHF (Homo sapiens, UniProt Q9NZC4 1-300).
T5 sequence: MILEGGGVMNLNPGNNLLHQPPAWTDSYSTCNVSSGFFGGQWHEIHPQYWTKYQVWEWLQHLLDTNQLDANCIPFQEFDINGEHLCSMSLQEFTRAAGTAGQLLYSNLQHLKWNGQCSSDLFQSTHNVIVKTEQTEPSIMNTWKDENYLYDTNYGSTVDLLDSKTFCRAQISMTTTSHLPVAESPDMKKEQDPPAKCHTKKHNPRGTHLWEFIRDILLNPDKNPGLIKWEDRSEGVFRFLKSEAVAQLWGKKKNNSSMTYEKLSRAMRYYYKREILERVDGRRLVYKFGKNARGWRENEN
The gist of the method: as §1

A further assay has as its target SPI1 (Homo sapiens, UniProt P17947 1-270). The gist of the method: as §1
The target of another assay is SPIB (Homo sapiens, UniProt Q01892 1-262). The gist of the method:
as §1

For a further assay, the target named is T6, ELK3 (Homo sapiens, UniProt P41970 1-407).
T6 sequence: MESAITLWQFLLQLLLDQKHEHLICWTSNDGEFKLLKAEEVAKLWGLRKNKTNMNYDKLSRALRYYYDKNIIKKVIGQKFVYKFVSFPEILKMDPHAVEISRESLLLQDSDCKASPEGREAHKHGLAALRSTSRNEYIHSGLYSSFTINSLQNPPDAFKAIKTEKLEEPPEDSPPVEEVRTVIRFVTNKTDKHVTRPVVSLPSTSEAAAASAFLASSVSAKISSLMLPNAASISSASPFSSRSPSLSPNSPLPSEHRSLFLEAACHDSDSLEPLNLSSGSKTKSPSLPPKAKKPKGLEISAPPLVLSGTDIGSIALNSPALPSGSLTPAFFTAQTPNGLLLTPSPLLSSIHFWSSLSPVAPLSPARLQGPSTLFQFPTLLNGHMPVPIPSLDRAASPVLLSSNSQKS
The gist of the method: as §1

ELF1, sequence (P32519 whole entry): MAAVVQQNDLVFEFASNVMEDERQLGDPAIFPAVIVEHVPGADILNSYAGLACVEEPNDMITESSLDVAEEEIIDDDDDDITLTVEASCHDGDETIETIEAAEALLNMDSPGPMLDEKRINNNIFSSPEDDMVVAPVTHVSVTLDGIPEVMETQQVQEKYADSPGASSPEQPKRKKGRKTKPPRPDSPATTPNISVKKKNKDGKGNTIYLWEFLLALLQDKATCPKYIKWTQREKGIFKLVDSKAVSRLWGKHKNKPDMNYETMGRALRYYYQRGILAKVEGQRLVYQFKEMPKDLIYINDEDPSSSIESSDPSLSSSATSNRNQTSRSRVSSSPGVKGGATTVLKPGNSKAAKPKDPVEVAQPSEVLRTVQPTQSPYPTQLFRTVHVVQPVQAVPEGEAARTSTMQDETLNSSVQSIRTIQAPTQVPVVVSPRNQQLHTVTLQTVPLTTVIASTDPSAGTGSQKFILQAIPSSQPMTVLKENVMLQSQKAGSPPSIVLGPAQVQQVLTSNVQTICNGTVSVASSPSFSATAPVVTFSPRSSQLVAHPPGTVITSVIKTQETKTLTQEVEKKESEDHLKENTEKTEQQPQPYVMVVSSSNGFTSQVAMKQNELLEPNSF
SPIB, sequence (Q01892 whole entry): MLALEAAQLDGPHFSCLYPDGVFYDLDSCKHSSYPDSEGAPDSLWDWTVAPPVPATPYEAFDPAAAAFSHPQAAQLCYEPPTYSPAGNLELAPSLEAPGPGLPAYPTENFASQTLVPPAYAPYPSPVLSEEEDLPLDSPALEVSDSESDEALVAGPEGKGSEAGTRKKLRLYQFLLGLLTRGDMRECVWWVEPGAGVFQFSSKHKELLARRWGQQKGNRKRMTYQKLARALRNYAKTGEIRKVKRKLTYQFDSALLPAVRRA

With CCCGCC, the binding signal is 1.46 fold enrichment (6-mer frequency, TF over GST control) with FLI1; 1.75 fold enrichment (6-mer frequency, TF over GST control) in the assay with ELK1; 1.57 fold enrichment (6-mer frequency, TF over GST control) with GABPA; 1.5 fold enrichment (6-mer frequency, TF over GST control) with ERG; 1.58 fold enrichment (6-mer frequency, TF over GST control) in the assay with ELF1; 1.53 fold enrichment (6-mer frequency, TF over GST control) in the assay with EHF. Besides, the binding signal with SPI1 was 1.44 fold enrichment (6-mer frequency, TF over GST control); with SPIB, 1.31 fold enrichment (6-mer frequency, TF over GST control); in the assay with ELK3, 1.63 fold enrichment (6-mer frequency, TF over GST control).

On to TCTATT, for which the binding signal in the assay with FLI1 is 1.33 fold enrichment (6-mer frequency, TF over GST control); with ELK1, 1.3 fold enrichment (6-mer frequency, TF over GST control); with GABPA, 1.18 fold enrichment (6-mer frequency, TF over GST control); in the assay with ERG, 1.25 fold enrichment (6-mer frequency, TF over GST control); in the assay with ELF1, 1.29 fold enrichment (6-mer frequency, TF over GST control); with EHF, 1.28 fold enrichment (6-mer frequency, TF over GST control). Moreover, the binding signal with SPI1 is 1.28 fold enrichment (6-mer frequency, TF over GST control); with SPIB, 1.28 fold enrichment (6-mer frequency, TF over GST control); with ELK3, 1.18 fold enrichment (6-mer frequency, TF over GST control).

Regarding TTTTTG, the binding signal is 1.43 fold enrichment (6-mer frequency, TF over GST control) with FLI1; 1.29 fold enrichment (6-mer frequency, TF over GST control) with ELK1; 1.38 fold enrichment (6-mer frequency, TF over GST control) with GABPA; 1.33 fold enrichment (6-mer frequency, TF over GST control) in the assay with ERG; 1.4 fold enrichment (6-mer frequency, TF over GST control) with ELF1; 1.27 fold enrichment (6-mer frequency, TF over GST control) with EHF. The binding signal with SPI1 was 1.54 fold enrichment (6-mer frequency, TF over GST control); in the assay with SPIB, 1.5 fold enrichment (6-mer frequency, TF over GST control); with ELK3 it was 1.4 fold enrichment (6-mer frequency, TF over GST control).

As to TTTCAC, the binding signal is 1.39 fold enrichment (6-mer frequency, TF over GST control) with FLI1; 1.34 fold enrichment (6-mer frequency, TF over GST control) with ELK1; 1.37 fold enrichment (6-mer frequency, TF over GST control) with GABPA; 1.33 fold enrichment (6-mer frequency, TF over GST control) with ERG; 1.43 fold enrichment (6-mer frequency, TF over GST control) with ELF1; 1.3 fold enrichment (6-mer frequency, TF over GST control) with EHF. In addition, the binding signal with SPI1 was 1.34 fold enrichment (6-mer frequency, TF over GST control); in the assay with SPIB, 1.27 fold enrichment (6-mer frequency, TF over GST control); with ELK3, 1.39 fold enrichment (6-mer frequency, TF over GST control).

For TTAACA, the binding signal in the assay with FLI1 is 1.18 fold enrichment (6-mer frequency, TF over GST control); with ELK1, 1.13 fold enrichment (6-mer frequency, TF over GST control); with GABPA, 1.15 fold enrichment (6-mer frequency, TF over GST control); in the assay with ERG it was 1.15 fold enrichment (6-mer frequency, TF over GST control); with ELF1, 1.17 fold enrichment (6-mer frequency, TF over GST control); with EHF, 1.13 fold enrichment (6-mer frequency, TF over GST control). Also, the binding signal with SPI1 was 1.15 fold enrichment (6-mer frequency, TF over GST control); with SPIB, 1.14 fold enrichment (6-mer frequency, TF over GST control); with ELK3, 1.19 fold enrichment (6-mer frequency, TF over GST control).

Turning to GTAATA, the binding signal with FLI1 is 1.12 fold enrichment (6-mer frequency, TF over GST control); in the assay with ELK1, 1.21 fold enrichment (6-mer frequency, TF over GST control); with GABPA, 1.09 fold enrichment (6-mer frequency, TF over GST control); in the assay with ERG, 1.15 fold enrichment (6-mer frequency, TF over GST control); with ELF1, 1.15 fold enrichment (6-mer frequency, TF over GST control); in the assay with EHF, 1.2 fold enrichment (6-mer frequency, TF over GST control). Besides, the binding signal in the assay with SPI1 is 1.11 fold enrichment (6-mer frequency, TF over GST control); in the assay with SPIB it was 1.24 fold enrichment (6-mer frequency, TF over GST control); with ELK3, 1.01 fold enrichment (6-mer frequency, TF over GST control).

As for CCACTT, the binding signal was 1.86 fold enrichment (6-mer frequency, TF over GST control) with FLI1; 1.86 fold enrichment (6-mer frequency, TF over GST control) with ELK1; 1.81 fold enrichment (6-mer frequency, TF over GST control) in the assay with GABPA; 2.02 fold enrichment (6-mer frequency, TF over GST control) with ERG; 1.85 fold enrichment (6-mer frequency, TF over GST control) with ELF1; 1.93 fold enrichment (6-mer frequency, TF over GST control) with EHF. Also, the binding signal with SPI1 was 2.41 fold enrichment (6-mer frequency, TF over GST control); with SPIB, 1.74 fold enrichment (6-mer frequency, TF over GST control); with ELK3 it was 1.83 fold enrichment (6-mer frequency, TF over GST control).

As to TTTACA, the binding signal is 1.18 fold enrichment (6-mer frequency, TF over GST control) with FLI1; 1.19 fold enrichment (6-mer frequency, TF over GST control) with ELK1; 1.25 fold enrichment (6-mer frequency, TF over GST control) with GABPA; 1.23 fold enrichment (6-mer frequency, TF over GST control) with ERG; 1.31 fold enrichment (6-mer frequency, TF over GST control) with ELF1; 1.31 fold enrichment (6-mer frequency, TF over GST control) with EHF. Further, the binding signal in the assay with SPI1 is 1.22 fold enrichment (6-mer frequency, TF over GST control); in the assay with SPIB, 1.24 fold enrichment (6-mer frequency, TF over GST control); with ELK3, 1.25 fold enrichment (6-mer frequency, TF over GST control).
